This note sets out measurements from the supplement of paper PMC12494721.

Counter-ions that a name gives are not always drawn.

This assay concerns Klebsiella aerogenes DSM 30053. Briefly: growth (OD595) fold change vs plate DMSO controls (fold change (ratio)); higher = more growth. As to conditions: incubation time: 27 h, anaerobic, 37 °C. The method in brief: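 Shaken 96-well cultures in mGAM, grown anaerobically for 27 h at 37 °C, were read at 595 nm. OD came from blank-subtracted readings, corrected for background with 20 µM compound solutions in water and scaled by a calibration factor of 5. Growth is the fold change versus the plate's median DMSO control. Values average 2 biological replicates, and any fold change above 1.5 is NA.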
On to `CC(=O)OCC(CCn1cnc2cnc(N)nc21)COC(C)=O` [Famciclovir] (20 µM), for which the growth was determined as 0.981.
For `COC(c1ccccc1)(c1ccccc1)[C@H](Oc1nc(C)cc(C)n1)C(=O)O` [Ambrisentan] (20 µM) the value was 0.991.
For `C[C@H](CCC(=O)O)[C@H]1CC[C@H]2[C@@H]3[C@@H](O)C[C@@H]4C[C@H](O)CC[C@]4(C)[C@H]3CC[C@]12C` [Urosiol] (20 µM) the value was 1.06; for `C=C(CC)C(=O)c1ccc(OCC(=O)O)c(Cl)c1Cl` [Ethacrynic acid] (20 µM), 1.01; for `C[C@]12CC[C@@H]3c4ccc(O)cc4CC[C@H]3[C@@H]1C[C@@H](O)[C@@H]2O` [Estriol] (20 µM), 1.17.
For `Cc1cc2cc3c(C)cc(=O)oc3c(C)c2o1` [Trioxsalen] (20 µM) the value was 0.991; for `O=C(Nc1cccc2c(=O)cc(-c3nnn[nH]3)oc12)c1ccc(OCCCCc2ccccc2)cc1` [Pranlukast] (20 µM), 0.999; for `C[N+]1(C)CCC(OC(=O)C(O)(c2ccccc2)C2CCCC2)C1` (centres undefined) [Glycopyrrolate bromide] (20 µM), 1.01.
Regarding `CC(C)(O)c1ccccc1CC[C@@H](SCC1(CC(=O)O)CC1)c1cccc(/C=C/c2ccc3ccc(Cl)cc3n2)c1` [Montelukast] (20 µM), the growth worked out at 1.02.
The same measure for `C[C@@H]1C[C@H]2[C@@H]3C[C@H](F)C4=CC(=O)C=C[C@]4(C)[C@@]3(Cl)[C@@H](O)C[C@]2(C)[C@H]1C(=O)COC(=O)C(C)(C)C` [Clocortolone pivalate] (20 µM): 1.04; for `CCOC(=O)C1=C[C@]2(CC)CCCN3CCc4c(n1c1ccccc41)[C@@H]32` [Vinpocetine] (20 µM): 1.03.
For `Clc1ccccc1C(c1ccccc1)(c1ccccc1)n1ccnc1` [Clotrimazole] (20 µM) the value was 0.998; for `CC(C[N+](C)(C)C)OC(N)=O` (centres undefined) [Bethanechol chloride] (20 µM), 0.937; for `C=CC(N)CCC(=O)O` (centres undefined) [Vigabatrin hydrochloride] (20 µM), 1.17.
Regarding `C=C1C[C@@]23CC[C@H]4[C@@](C)(CCC[C@@]4(C)C(=O)O[C@@H]4O[C@H](CO)[C@@H](O)[C@H](O)[C@H]4O)[C@@H]2CC[C@]1(O[C@@H]1O[C@H](CO)[C@@H](O)[C@H](O)[C@H]1O[C@@H]1O[C@H](CO)[C@@H](O)[C@H](O)[C@H]1O)C3` [Stevioside] (50 µM), the growth was determined as 0.995.
The same measure for `CCCN(CCC)C(=O)C(CCC(=O)O)NC(=O)c1ccccc1` (centres undefined) [Proglumide] (20 µM): 1.01; for `CN1CCC(=C2c3ccccc3CC(=O)c3sccc32)CC1` [Ketotifen fumarate] (20 µM): 1.07.
The same measure for `Cc1ccc(-c2ncc(Cl)cc2-c2ccc(S(C)(=O)=O)cc2)cn1` [Etoricoxib] (20 µM): 1.14; for `C[C@@H](O)[C@H]1C(=O)N2C(C(=O)O)=C(S[C@@H]3CN[C@H](C(=O)N(C)C)C3)[C@H](C)[C@H]12` [Meropenem] (20 µM): 0.316.
For `CC(C)(C)c1ccc(C(O)CCCN2CCC(C(O)(c3ccccc3)c3ccccc3)CC2)cc1` (centres undefined) [Terfenadine] (20 µM) the value was 1.09; for `CC(NN)c1ccccc1` (centres undefined) [Mebanazine] (20 µM), 0.988; for `OCCN1CCN(CC/C=C2/c3ccccc3Sc3ccc(C(F)(F)F)cc32)CC1` [Flupentixol dihydrochloride cis-(Z)] (20 µM), 0.968.
Consider `C#CCN(C)CCCOc1ccc(Cl)cc1Cl` [Clorgyline hydrochloride] (20 µM), for which the growth came to 0.95.
The same measure for `CN(C)C(=O)C(CCN1CCC(O)(c2ccc(Cl)cc2)CC1)(c1ccccc1)c1ccccc1` [Loperamide hydrochloride] (20 µM): 1.05; for `CC[N+](CC)(CC(=O)Nc1c(C)cccc1C)Cc1ccccc1` [Denatonium benzoate] (20 µM): 1.02; for `COc1cc(C)c(/C=C/C(C)=C/C=C/C(C)=C/C(=O)O)c(C)c1C` [Acitretin] (20 µM): 1.02.
For `Nc1ccn([C@@H]2O[C@H](CO)[C@@H](O)[C@@H]2O)c(=O)n1` [Cytarabine] (20 µM) the value was 1.03; for `COc1ccc2cc([C@H](C)C(=O)O)ccc2c1` [(S)-Naproxen] (20 µM), 1.02; for `COC(=O)Nc1nc2cc(C(=O)c3ccc(F)cc3)ccc2[nH]1` [Flubendazol] (20 µM), 1.12.
With `O=C(O)COc1nn(Cc2ccccc2)c2ccccc12` [Bendazac] (20 µM), the growth came to 1.05.
The same measure for `O=C(O)Cc1ccc(-c2ccccc2)cc1` [Felbinac] (20 µM): 1.08.
The same measure for `CCOc1ccc2c(c1)C(C)=CC(C)(C)N2` [Ethoxyquin] (20 µM): 1.01; for `CN1CC2c3ccccc3Oc3ccc(Cl)cc3C2C1` (centres undefined) [Asenapine maleate] (20 µM): 1.04.
Regarding `CCOC(=O)OC(C)OC(=O)[C@@H]1N2C(=O)[C@@H](NC(=O)[C@H](N)c3ccccc3)[C@H]2SC1(C)C` (some centres undefined) [Bacampicillin hydrochloride] (20 µM), the growth came out at 1.46.
For `CCCOc1ccccc1-c1nc2[nH]nnc2c(=O)[nH]1` [Zaprinast] (20 µM) the value was 1; for `CCCCC(O)c1ccccc1` (centres undefined) [Fenipentol] (20 µM), 1.03.
For `CN[C@H](CC(C)C)C(=O)N[C@H]1C(=O)N[C@@H](CC(N)=O)C(=O)N[C@H]2C(=O)N[C@H]3C(=O)N[C@H](C(=O)N[C@H](C(=O)O)c4cc(O)cc(O)c4-c4cc3ccc4O)[C@H](O)c3ccc(c(Cl)c3)Oc3cc2cc(c3O[C@@H]2O[C@H](CO)[C@@H](O)[C@H](O)[C@H]2O[C@H]2C[C@](C)(N)[C@H](O)[C@H](C)O2)Oc2ccc(cc2Cl)[C@H]1O` [Vancomycin hydrochloride] (20 µM) the value was 1.01.
As to `N#Cc1ccc(Oc2ccc3c(c2)COB3O)cc1` [Crisaborole] (20 µM), the growth was 1.02.
Consider `COc1ccc([C@@H]2Sc3ccccc3N(CCN(C)C)C(=O)[C@@H]2OC(C)=O)cc1` [Diltiazem hydrochloride] (20 µM), for which the growth worked out at 0.994.
